Results filed as inconclusive are left out. Entries that show only a call come without a potency. Active and inactive are the calls of the source. The call rests on the fitted dose curve; in most records, active means well fitted curve in the direction sought with a large enough effect; inconclusive means small, poorly fitted or top-dose-only effect, or another doubt; inactive means no such curve, though single readings can be large or run the other way.

The assay in a line: Cell viability assay for measurement of the protective activity of small molecules against cell death caused by Zika virus infection in human astrocytes. Particulars: human astrocytes ZIKV-induced death, ATP luminescence, 72 h; series mostly up to 46.1 µM. From the text: National Center for Advancing Translational Sciences [NCATS] Johns Hopkins University School of Medicine Florida State University Assay Overview: Zika virus infection causes cell death in certain cell types including human neural progenitor cells (hNPCs), astrocytes, and astrocytoma cell line (SNB-19). This cell viability assay measures the ATP content (level) in human astrocytes using a luminescence readout that is proportional to viable cell numbers. Decrease in the luminescence signal after Zika virus infection indicates the cell death caused by Zika virus. Small molecule inhibitors […] the decreased luminescence signal after Zika virus infection, indicating the protective effect of that small molecule on the cell death caused by Zika virus infection. This observed protective effect of small molecules against Zika virus induced cell death may result from inhibition of virus replication or cellular response to the virus infection.
Assay Protocol Summary: The medium for astrocytes contains AM basal medium (ScienCell, Cat.# 1801), AGS (ScienCell, Cat.# 1801), 10% FBS, and 1% Pen/Strep. The ATP content assay kit (PerkinElmer, Cat.# 6016731) was used to determine cell viability. The reagent was reconstituted and prepared as described by the manufacturer. Cells were seeded in 384- or 1536-well assay plates and cultured at 37 C with 5% CO2 for 16 to 20 hours. The typical cell seeding density in the 1536-well plate assay is 350 cells/well in 3 ul medium for astrocytes in the tissue cultured treated/PDL coated plates. Compounds were added to cells and incubated for one hour before addition of ZIKV solution to cells (2 FFU/cell). After incubation at 37 C with 5% CO2 for 72 hours, the reagent mixture of the ATP content assay kit was added to each well, followed by incubation at room temperature for 10 minutes. The luminescence intensity of the assay plates was measured using a ViewLux plate reader (PerkinElmer). […] The percentage inhibitions of the decreased cell viability by small molecule inhibitors were then calculated.
As for `N#CC1(c2ccc(NC(=O)c3cccnc3NCc3ccncc3)cc2)CCCC1`, the Potency entry was “inactive”.

`CC(C)[N+](C)(CCC(C(N)=O)(c1ccccc1)c1ccccc1)C(C)C`: the Potency entry was “inactive”.

Turning to `CCCSc1ccc2nc(NC(=O)OC)[nH]c2c1`, the Potency result was “inactive”.

For `Nc1ccc(N=Nc2ccccc2)c(N)n1`, the Potency entry is “inactive”.

For the compound `O=C(c1ccccc1)c1ccc2n1CCC2C(=O)O` (stereo not given), the Potency result was “inactive”.

With `COc1ccc(NC(=O)/C=C/c2ccc(Cl)cc2)cc1`, the Potency result is “inactive”.

As to `Nc1ccc2c(c1)CN1C(=O)c3ccccc3C1=N2`, the Potency entry is “inactive”.

As for `CC1(C)OC2=C(C(=O)c3ccccc3C2=O)[C@H](NCc2ccccc2)[C@H]1O`, the Potency result is “inactive”.

For `O=c1oc2cc(O)ccc2s1`, the Potency entry was “inactive”.

For the compound `O=S(=O)(CC1CS1)c1ccc(Oc2ccccc2)cc1` (stereo not given), the Potency result is “inactive”.

In the case of `COc1cc2nc(N3CCN(C(=O)C4CCCO4)CC3)nc(N)c2cc1OC` (stereo not given), the Potency entry is “inactive”.

On to `COc1ccc(C=CC(=O)Nc2ccccc2C(=O)O)cc1OC`, for which the Potency result is “inactive”.

Consider `C[C@H](NC(=O)C(=O)Nc1ccccc1C(C)(C)C)C(=O)N[C@@H](CC(=O)O)C(=O)COc1c(F)c(F)cc(F)c1F`, for which the Potency is 3.88 µM (active).

Turning to `O=S(=O)(O)CCSSCCS(=O)(=O)O`, the Potency result is “inactive”.

Turning to `CN1CC(=O)N2C(Cc3c([nH]c4ccccc34)[C@H]2c2ccc3c(c2)OCO3)C1=O` (stereo not given in full), the Potency result was “inactive”.

Take `C[C@@H](O[C@H]1OCCN(Cc2n[nH]c(=O)[nH]2)[C@@H]1c1ccc(F)cc1)c1cc(C(F)(F)F)cc(C(F)(F)F)c1`: the Potency entry is “inactive”.

In the case of `Cc1nc(-c2ccc(OCC(C)C)c(C#N)c2)sc1C(=O)O`, the Potency entry was “inactive”.

As for `COc1ccc(-c2coc3cc(O)ccc3c2=O)cc1`, the Potency entry was “inactive”.

Take `CNC(=O)c1ccccc1Sc1ccc2c(/C=C/c3ccccn3)n[nH]c2c1`: the Potency entry is “inactive”.

As to `NC(=O)c1cccc2[nH]c(-c3ccc([C@H]4CCCN4)cc3F)nc12`, the Potency result was “inactive”.

For the compound `COc1ccc2nc(NC(=O)Nc3ccccc3)sc2c1`, the Potency entry was “inactive”.

On to `CCCS(=O)c1ccc2nc(NC(=O)OC)[nH]c2c1` (stereo not given), for which the Potency entry was “inactive”.

As for `CCCCCCOc1ccccc1C(N)=O`, the Potency entry is “inactive”.

As to `Oc1ccc([C@H]2CNCc3c2ccc(O)c3O)cc1O`, the Potency entry is “inactive”.

For the compound `CCCCCCCC/C=C/C(=O)O`, the Potency entry is “inactive”.

As to `O=c1[nH]nc(Sc2ncc([N+](=O)[O-])s2)n1-c1ccc2c(c1)OCCO2`, the Potency entry was “inactive”.

For the compound `CN(C)c1ccc(C(=C2C=CC(=[N+](C)C)C=C2)c2ccccc2)cc1`, the Potency entry is “inactive”.

For the compound `CC(O)CN1CCN(CC(=O)[O-])CCN(CC(=O)[O-])CCN(CC(=O)[O-])CC1.[Gd+3]` (stereo not given), the Potency result is “inactive”.

In the case of `Cc1cc(O)c2ccccc2c1O`, the Potency result was “inactive”.

Take `CN1CC(=O)N/C1=N/C(=O)Nc1cccc(Cl)c1`: the Potency entry is “inactive”.

Take `CC(=NNC(=S)N1CCC1)c1ccccn1`: the Potency result was “inactive”.

With `COc1ccc(/C=C/C(=O)Nc2ccccc2C(=O)O)cc1OC`, the Potency entry was “inactive”.

For the compound `O=c1c2ccccc2nc2n1CCc1c-2[nH]c2ccccc12`, the Potency entry is “inactive”.

As to `CC(=Cc1ccccc1)C=C1SC(=S)N(CC(=O)O)C1=O`, the Potency result is “inactive”.

With `O=C(O)Cc1ccc(-c2ccccc2)cc1`, the Potency entry is “inactive”.

On to `C[C@@H]1CCN(C(=O)CC#N)C[C@H]1N(C)c1ncnc2[nH]ccc12`, for which the Potency entry was “inactive”.

Turning to `O=C1c2ccccc2C(=O)c2c1ccc(O)c2O`, the Potency result was “inactive”.

As for `CC(=O)OC(C)OC(=O)C(C)c1ccc(-c2ccccc2)c(F)c1` (stereo not given), the Potency entry was “inactive”.

In the case of `CCCC(=O)OC[C@@H](OC(=O)CCC)[C@@H](OC(=O)CCC)[C@H](Cn1c2nc(=O)[nH]c(=O)c-2nc2cc(C)c(C)cc21)OC(=O)CCC`, the Potency result is “inactive”.

On to `Nc1ccc(O)c(C(=O)O)c1`, for which the Potency result is “inactive”.

Values taken from PubChem BioAssay AID1224856 (National Center for Advancing Translational Sciences (NCATS), 2016).
